Assay outcomes from PubChem BioAssay.
Shown are actives, neighbours in structure and some others; about 3.4% of the full set was active somewhere.
pPAFAH inh: pPAFAH enzyme inhibitors, primary screen, biochemical, fluorescence polarization, human; Platelet-activating factor acetylhydrolase (Homo sapiens), Q13093; recombinant pPAFAH, FP-rhodamine probe fluorescence polarization; inhibition, % at 3.39 µM; 1.5% of 330,000 active; AID 463082, 2010;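 active means inhibition above the mean inhibition across the screen plus 3 SD, cut at about 25% in these data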;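 further: inhibitors block binding of the rhodamine activity-based probe so polarization drops; 0% = enzyme with DMSO and 100% = wells lacking pPAFAH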
PAFAH2 inh: PAFAH2 enzyme inhibitors, primary screen, biochemical, fluorescence polarization, human. Platelet-activating factor acetylhydrolase 2, cytoplasmic (Homo sapiens), Q99487. recombinant PAFAH2, FP-rhodamine activity probe. inhibition, % at 3.39 µM. 0.99% of 340,000 active. AID 492956, 2010;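 active means inhibition above the mean over all tested compounds plus 3 SD, cut at about 30% in these data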;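 further: inhibitors block probe labeling of enzyme so polarization drops; 0% = enzyme with DMSO and 100% = wells lacking PAFAH2 protein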
PP1 inh: PP1-alpha phosphatase inhibitors, primary screen, counter-screen for PP5 inhibitor project, biochemical, fluorescence, OMFP substrate, single point. inhibition, % at 6.7 µM. Serine/threonine-protein phosphatase PP1-alpha catalytic subunit (Homo sapiens), P62136. AID 2235, 2010. 0.9% of 320,000 active. purified PP1alpha;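 active means inhibition above the mean inhibition of all tested compounds plus 3 SD, computed separately for each screening campaign, cut at about 15% in these data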
PAFAH1B3 FP inh: PAFAH1B3 enzyme inhibitors, primary screen, biochemical, fluorescence polarization, human | inhibition, % at 3.39 µM | AID 492972, 2010 | 0.28% of 340,000 active | recombinant PAFAH1B3, FP-rhodamine probe;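 active means inhibition above the screen-wide average of all tested compounds plus 3 SD, cut at about 25% in these data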;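 further: 0% = enzyme with DMSO only and 100% = wells lacking PAFAH1B3 protein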
PAFAH1B2 FP inh: PAFAH1B2 enzyme inhibitors, primary screen, biochemical, fluorescence polarization, human | 1.2% of 340,000 active | AID 492953, 2010 | inhibition, % at 3.39 µM | recombinant PAFAH1B2, FP-rhodamine activity probe;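 active means inhibition above the mean of all tested compounds plus 3 SD, cut at about 24% in these data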;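 further: 0% = enzyme with DMSO and 100% = wells lacking PAFAH1B2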
PP5 inh: PP5 phosphatase inhibitors, primary screen, biochemical, fluorescence; Serine/threonine-protein phosphatase 5 (Homo sapiens), P53041; inhibition, % at 6.7 µM; 0.18% of 320,000 active; AID 1987, 2009; purified PP5c, OMFP substrate fluorescence;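 active means inhibition above the campaign's mean inhibition across all tested compounds plus 3 SD, cut at about 9.5% in these data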;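 further: 0% = DMSO only and 100% = 100 µM cantharidin control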
Target sequence (P53041 whole entry, looked up): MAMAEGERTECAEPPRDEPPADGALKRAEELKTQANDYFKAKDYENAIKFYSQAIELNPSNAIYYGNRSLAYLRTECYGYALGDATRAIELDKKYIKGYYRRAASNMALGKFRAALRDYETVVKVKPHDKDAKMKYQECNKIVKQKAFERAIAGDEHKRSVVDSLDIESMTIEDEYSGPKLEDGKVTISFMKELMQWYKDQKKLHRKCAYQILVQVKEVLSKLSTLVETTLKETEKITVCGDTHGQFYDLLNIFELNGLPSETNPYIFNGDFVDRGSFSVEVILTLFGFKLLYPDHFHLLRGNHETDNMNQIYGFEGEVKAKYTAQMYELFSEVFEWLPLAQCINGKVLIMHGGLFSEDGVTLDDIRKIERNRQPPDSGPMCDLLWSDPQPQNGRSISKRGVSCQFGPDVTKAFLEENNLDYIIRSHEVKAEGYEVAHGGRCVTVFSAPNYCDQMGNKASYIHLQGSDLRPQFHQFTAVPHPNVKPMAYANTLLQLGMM
* = called active by the depositor.

Results for O=C(O)CC1c2ccccc2CCN1S(=O)(=O)c1ccc(F)cc1 (configuration not stated) ?
pPAFAH inh: 4; PAFAH2 inh: -6; PP1 inh: 2; PAFAH1B3 FP inh: 1; PAFAH1B2 FP inh: 31*; PP5 inh: 0

What do the screens show for `O=c1[nH]c(C2CCN(S(=O)(=O)c3ccccc3C(F)(F)F)CC2)nc2c1nnn2Cc1cccc(F)c1`?
pPAFAH inh: -2; PAFAH2 inh: 5; PP1 inh: 16*; PAFAH1B3 FP inh: 2; PAFAH1B2 FP inh: 0; PP5 inh: 1

Results for CCOC(=O)N1CCN(Cc2nc(N)nc(Nc3ccc(OC)cc3)n2)CC1 ?
pPAFAH inh: -1; PAFAH2 inh: 2; PP1 inh: 2; PAFAH1B3 FP inh: 2; PAFAH1B2 FP inh: -1; PP5 inh: 2

How did O=C(c1cc2ccccc2o1)N(Cc1nnc(-c2ccccc2Cl)o1)C1CC1 do in these assays?
pPAFAH inh: -1; PAFAH2 inh: 5; PP1 inh: 15*; PAFAH1B3 FP inh: 5; PAFAH1B2 FP inh: 7; PP5 inh: -1

Results for Oc1ccc(N=Cc2ccc(OCc3ccccc3)cc2)cc1 ?
pPAFAH inh: 24; PAFAH2 inh: 19; PP1 inh: 4; PAFAH1B3 FP inh: 28*; PAFAH1B2 FP inh: 24; PP5 inh: 3

How did COc1ccc(S(=O)(=O)Nc2ccc(Nc3ccccc3)cc2)cc1 do in these assays?
pPAFAH inh: 27*; PP1 inh: 3; PP5 inh: 7

Results for CC(C)(C)c1ccc(NC(=O)COC(=O)C2=COCCO2)cc1 ?
pPAFAH inh: 9; PAFAH2 inh: 22; PP1 inh: 0; PAFAH1B3 FP inh: 8; PAFAH1B2 FP inh: 1; PP5 inh: 0

What do the screens show for `CCCC(=O)Nc1sc(-c2ccccc2)c(-c2ccccc2)c1C(=O)O`?
pPAFAH inh: 6; PAFAH2 inh: 5; PP1 inh: 2; PAFAH1B3 FP inh: -1; PAFAH1B2 FP inh: 42*; PP5 inh: -2

What do the screens show for `O=C(O)c1ccccc1-c1ccccc1C(=O)Nc1ccc2c(c1)[nH]c(=O)c1ccccc12`?
pPAFAH inh: 10; PAFAH2 inh: 3; PP1 inh: 15*; PAFAH1B3 FP inh: 8; PAFAH1B2 FP inh: 4; PP5 inh: 2

How did COc1ccc(N2CCN(C(=O)c3ccc(CSc4ccccc4)cc3)CC2)cc1 do in these assays?
pPAFAH inh: 7; PAFAH2 inh: 2; PP1 inh: 0; PAFAH1B3 FP inh: 5; PAFAH1B2 FP inh: 26*; PP5 inh: 2

Results for C=CCn1c(SCC(=O)c2cccs2)nnc1-c1cccc(OC)c1 ?
pPAFAH inh: 10; PAFAH2 inh: -3; PP1 inh: -5; PAFAH1B3 FP inh: -9; PAFAH1B2 FP inh: -3; PP5 inh: -2

Results for CC(Sc1nn(-c2ccccc2)c(=S)s1)C(=O)NCC1CCCO1 (configuration not stated) ?
pPAFAH inh: 2; PAFAH2 inh: 0; PP1 inh: 0; PAFAH1B3 FP inh: 10; PAFAH1B2 FP inh: 2; PP5 inh: 3

Results for Cc1ccc(S(=O)(=O)NCCC(=O)Nc2ccc(Cl)c(Cl)c2)cc1C ?
pPAFAH inh: 0; PAFAH2 inh: -3; PP1 inh: 7; PAFAH1B3 FP inh: -3; PAFAH1B2 FP inh: 25*; PP5 inh: 5

Results for CCOc1ccc(CCNC(=O)c2ccc3c(=O)[nH]c4c(C(=O)NC(C)C)sc(=S)n4c3c2)cc1 ?
pPAFAH inh: 29*; PAFAH2 inh: 29; PP1 inh: 0; PAFAH1B3 FP inh: 15; PAFAH1B2 FP inh: 12; PP5 inh: 3

What do the screens show for `N#CC1=C(SCc2ccccc2)NC(=O)CC1c1ccc(O)cc1` (configuration not stated)?
pPAFAH inh: 26*; PAFAH2 inh: 1; PP1 inh: 1; PAFAH1B3 FP inh: -10; PAFAH1B2 FP inh: 7; PP5 inh: 3

How did CN1C(=O)C(N=Nc2ccc([N+](=O)[O-])cc2)SC1=S (configuration not stated) do in these assays?
PAFAH2 inh: -4; PAFAH1B3 FP inh: 7; PAFAH1B2 FP inh: 2

How did COC(C(=O)Nc1ccnn1C1CCN(Cc2ccc(C)s2)CC1)c1ccccc1 (configuration not stated) do in these assays?
pPAFAH inh: 2; PAFAH2 inh: 6; PP1 inh: -2; PAFAH1B3 FP inh: 8; PAFAH1B2 FP inh: 9; PP5 inh: 0
